Measured values taken from PubChem BioAssay.
Activity calls are given as the source filed them.

How the values were obtained:
Albumin (Bos taurus) = Albumin (Bos taurus) (UniProt P02769); experiment: bovine serum albumin binders on microarray, profiling panel, artefact control for SMM control protein annotation, biochemical, small-molecule microarray, Alexa647 label, 635/667 nm fluorescence (AID 1118); conditions: BSA-A647 binding, fluorescence 635 nm, higher = more signal;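 further: score merges 667 nm emission intensity and signal-to-noise per printed compound spot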
Albumin (Bos taurus), sequence (P02769 whole entry, looked up): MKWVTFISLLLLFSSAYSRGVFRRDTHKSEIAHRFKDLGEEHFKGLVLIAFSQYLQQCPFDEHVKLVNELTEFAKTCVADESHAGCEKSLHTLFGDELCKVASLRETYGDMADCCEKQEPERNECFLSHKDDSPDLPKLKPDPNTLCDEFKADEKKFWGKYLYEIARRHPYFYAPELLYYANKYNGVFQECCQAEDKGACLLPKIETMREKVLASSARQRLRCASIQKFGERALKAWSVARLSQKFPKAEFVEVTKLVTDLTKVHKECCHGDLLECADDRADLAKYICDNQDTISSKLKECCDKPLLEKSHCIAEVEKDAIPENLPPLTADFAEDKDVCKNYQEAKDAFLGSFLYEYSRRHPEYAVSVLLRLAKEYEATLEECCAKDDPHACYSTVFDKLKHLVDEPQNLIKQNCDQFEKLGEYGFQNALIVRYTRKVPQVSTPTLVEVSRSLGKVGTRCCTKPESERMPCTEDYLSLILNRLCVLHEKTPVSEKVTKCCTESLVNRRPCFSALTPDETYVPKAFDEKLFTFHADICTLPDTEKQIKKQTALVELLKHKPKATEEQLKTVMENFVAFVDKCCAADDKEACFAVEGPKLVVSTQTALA

[1] = small-molecule microarray binders of probe aXIP, primary screen, biochemical, NeuroSMM set, 635/667 nm fluorescence (AID 1119); conditions: higher = more signal, called active from +8 up or from −8 down;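 further: probe is the protein aXip251-270 applied at 1 µg/mL to compound-printed slides; binding of probe to printed compounds measured as 667 nm fluorescence plus signal to noise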
[2] = small-molecule binders of probe aNOTCH3, primary screen, biochemical, small-molecule microarray, 635/667 nm fluorescence (AID 1120); conditions: higher = more signal;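 further: probe is a biotin-tagged antibody raised against NOTCH3 rather than NOTCH3 protein; score merges spot fluorescence near 667 nm with spot signal to noise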
[3] = small-molecule binders of probe aNOTCH2, primary screen, biochemical, small-molecule microarray, 635/667 nm fluorescence (AID 1121); conditions: higher = more signal;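 further: score merges feature fluorescence read at 667 nm with its signal to noise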
[4] = molecular target: Carbonic anhydrase 2 (Homo sapiens) (UniProt P00918); experiment: CAII small-molecule binders, profiling panel, biochemical, small-molecule microarray, Alexa647-labelled CAII (AID 1122); conditions: CAII-A647 binding fluorescence, higher = more signal
[5] = COS7 lysate on small-molecule microarray, probe aHis, 635 nm (AID 1123); conditions: COS7 cell lysate, fluorescence, higher = more signal;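 further: z-score combines 667nm fluorescence intensity with signal-to-noise per printed compound spot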
[6] = compound binding in COS7 lysate, probe aLAP1, primary screen, cell lysate, small-molecule microarray (AID 1124); conditions: probe aLAP1, fluorescence, higher = more signal;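 further: lysate comes from COS7 cells expressing LAP1 and is applied at 0.3 µg/mL; score merges spot fluorescence near 667 nm with signal-to-noise over triplicate slides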
Sam68 (KHDRBS1) = experiment: Sam68 small-molecule binders, primary screen, biochemical, small-molecule microarray, 635 nm fluorescence (AID 1125); conditions: small-molecule microarray binding, higher = more signal;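 further: score merges 667 nm channel intensity with signal to noise over triplicate slides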
[7] = tested on: Chordin-like protein 2 (CHRDL2); experiment: CHRDL2 small-molecule binders, primary screen, biochemical, small-molecule microarray, 635 nm fluorescence (AID 1126); conditions: small-molecule microarray binding, fluorescence 635 nm; higher = more signal;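 further: printed compound slides probed with Chrdl2 protein at 4 µg/mL for 1 h at 4 C; score merges 667 nm emission intensity with signal to noise over three replicate slides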
[8] = molecular target: Concanavalin-A (Canavalia ensiformis) (UniProt P02866); experiment: ConA small-molecule binders, primary screen, artefact control for SMM control protein annotation, biochemical, small-molecule microarray, Alexa647 label, 635 nm (AID 1127); conditions: ConA-A647 binding fluorescence, higher = more signal;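 further: z combines 667 nm emission intensity with signal-to-noise across three replicate slides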
Concanavalin-A (Canavalia ensiformis), sequence (P02866 whole entry, looked up): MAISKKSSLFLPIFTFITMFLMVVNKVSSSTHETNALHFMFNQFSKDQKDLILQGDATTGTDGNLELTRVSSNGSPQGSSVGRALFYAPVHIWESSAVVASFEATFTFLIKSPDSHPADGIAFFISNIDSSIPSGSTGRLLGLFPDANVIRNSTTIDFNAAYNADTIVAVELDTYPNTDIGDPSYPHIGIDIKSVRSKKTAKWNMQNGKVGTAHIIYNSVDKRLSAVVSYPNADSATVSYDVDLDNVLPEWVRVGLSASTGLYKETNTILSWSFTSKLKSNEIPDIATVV

[9] = anti-His antibody binders, primary screen, artefact control for SMM control protein annotation, biochemical, small-molecule microarray, 635 nm fluorescence (AID 1128); conditions: anti-His Alexa647 antibody binding, higher = more signal;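 further: score merges feature fluorescence with signal-to-noise for each printed compound spot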
[10] = tested on: Human papillomavirus type 1a E7 protein (residues 1-88); experiment: HPV1a E7 small-molecule binders, primary screen, biochemical, small-molecule microarray, residues 1-88, 635 nm (AID 1129); conditions: small-molecule microarray binding, fluorescence 635 nm; higher = more signal
[11] = molecular target: Focal adhesion kinase 1 (Homo sapiens) (UniProt Q05397); experiment: small-molecule microarray binders of FAK, primary screen, biochemical, 635/667 nm fluorescence, BSA, DTT (AID 1130); conditions: PTK2 binding, 635 nm fluorescence, higher = more signal;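 further: composite of spot emission at 667 nm and signal to noise over triplicate slides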
Focal adhesion kinase 1 (Homo sapiens), sequence (Q05397 whole entry, looked up): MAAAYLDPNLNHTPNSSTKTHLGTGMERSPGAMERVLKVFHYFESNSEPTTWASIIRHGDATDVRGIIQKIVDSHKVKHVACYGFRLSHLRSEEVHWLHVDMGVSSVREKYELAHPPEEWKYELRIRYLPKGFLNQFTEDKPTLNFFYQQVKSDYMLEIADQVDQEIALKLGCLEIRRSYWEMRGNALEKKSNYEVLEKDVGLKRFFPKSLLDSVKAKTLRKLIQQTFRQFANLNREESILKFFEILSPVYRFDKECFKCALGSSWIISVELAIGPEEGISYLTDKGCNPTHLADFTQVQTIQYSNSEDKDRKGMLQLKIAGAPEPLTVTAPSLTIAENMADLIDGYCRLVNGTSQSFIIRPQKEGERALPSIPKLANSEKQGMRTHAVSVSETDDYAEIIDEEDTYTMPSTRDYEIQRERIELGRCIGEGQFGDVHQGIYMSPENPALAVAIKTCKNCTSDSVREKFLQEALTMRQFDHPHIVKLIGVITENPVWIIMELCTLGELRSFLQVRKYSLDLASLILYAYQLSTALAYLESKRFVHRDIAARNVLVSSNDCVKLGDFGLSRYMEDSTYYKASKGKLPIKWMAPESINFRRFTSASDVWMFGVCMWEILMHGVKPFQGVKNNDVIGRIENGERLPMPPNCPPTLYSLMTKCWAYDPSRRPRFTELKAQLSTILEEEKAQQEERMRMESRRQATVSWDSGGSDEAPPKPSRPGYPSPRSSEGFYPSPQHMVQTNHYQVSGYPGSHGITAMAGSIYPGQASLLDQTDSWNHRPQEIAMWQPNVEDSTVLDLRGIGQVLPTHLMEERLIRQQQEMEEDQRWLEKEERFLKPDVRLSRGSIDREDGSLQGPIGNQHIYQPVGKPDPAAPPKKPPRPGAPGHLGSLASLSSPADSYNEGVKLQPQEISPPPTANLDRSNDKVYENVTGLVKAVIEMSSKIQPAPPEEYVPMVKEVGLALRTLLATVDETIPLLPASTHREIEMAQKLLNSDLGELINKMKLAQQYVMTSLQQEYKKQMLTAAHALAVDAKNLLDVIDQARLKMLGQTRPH

[12] = tested on: Fibrinogen (Alexa647-labelled); experiment: fibrinogen binders on compound microarrays, profiling panel, artefact control for SMM control-protein annotation, biochemical, small-molecule microarray, 635/667 nm fluorescence (AID 1131); conditions: fibrinogen-A647 binding fluorescence, higher = more signal;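 further: z-score merges 667 nm fluorescence with per-spot signal-to-noise over triplicate slides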
[13] = molecular target: Follistatin (Homo sapiens) (UniProt P19883); experiment: follistatin binders on small-molecule microarrays, primary screen, biochemical, small-molecule microarray, 635/667 nm fluorescence (AID 1132); conditions: FST binding, 635 nm fluorescence, higher = more signal
Follistatin (Homo sapiens), sequence (P19883 whole entry, looked up): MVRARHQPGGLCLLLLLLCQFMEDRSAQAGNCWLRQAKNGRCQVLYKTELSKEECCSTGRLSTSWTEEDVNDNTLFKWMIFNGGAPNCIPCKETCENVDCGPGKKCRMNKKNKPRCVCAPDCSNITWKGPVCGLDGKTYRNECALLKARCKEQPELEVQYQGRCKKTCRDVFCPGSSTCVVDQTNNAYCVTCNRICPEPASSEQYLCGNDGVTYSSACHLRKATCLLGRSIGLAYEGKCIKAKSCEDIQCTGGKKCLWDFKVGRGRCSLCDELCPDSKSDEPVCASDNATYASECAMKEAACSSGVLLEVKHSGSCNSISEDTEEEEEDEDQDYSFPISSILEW

[14] = molecular target: Fibroblast growth factor 2 (Homo sapiens) (UniProt P09038); experiment: FGF2 binders on small-molecule microarrays, primary screen, biochemical, small-molecule microarray, 635/667 nm fluorescence (AID 1133); conditions: small-molecule microarray binding, FGF2, fluorescence 635/667; higher = more signal
Fibroblast growth factor 2 (Homo sapiens), sequence (P09038 whole entry, looked up): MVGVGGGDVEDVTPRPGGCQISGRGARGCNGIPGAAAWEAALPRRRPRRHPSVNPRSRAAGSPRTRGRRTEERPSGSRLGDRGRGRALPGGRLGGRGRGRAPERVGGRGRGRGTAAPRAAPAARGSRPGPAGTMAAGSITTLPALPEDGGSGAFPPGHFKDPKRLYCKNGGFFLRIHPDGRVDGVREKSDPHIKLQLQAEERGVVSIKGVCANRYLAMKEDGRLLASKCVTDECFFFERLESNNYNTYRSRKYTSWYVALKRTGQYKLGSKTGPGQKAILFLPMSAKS

[15] = mitochondrial membrane potential change in A549 cells, profiling panel, cell-based, JC-1 fluorescence, basal, 24 h, 100 nL (AID 1138); conditions: higher = more signal;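 further: A549 lung adenocarcinoma cells under basal conditions with no added stimulus; test concentration not given here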
Lefty1 = Lefty1 binders on small-molecule microarrays, primary screen, biochemical, small-molecule microarray, 635/667 nm fluorescence (AID 1139); conditions: small-molecule microarray binding, fluorescence 635/667; higher = more signal
[16] = tested on: wheat germ agglutinin (Triticum aestivum), Alexa647-labelled; experiment: wheat germ agglutinin binders on compound microarrays, profiling panel, artefact control for SMM control-protein annotation, biochemical, small-molecule microarray, 635/667 nm fluorescence (AID 1140); conditions: WGA-A647 binding, 635 nm fluorescence, higher = more signal;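 further: score merges 667 nm feature emission with signal to noise over triplicate slides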
[17] = molecular target: Luciferin 4-monooxygenase (Photinus pyralis) (UniProt P08659); experiment: firefly luciferase enzyme inhibitors, primary screen, biochemical, luminescence, purified enzyme, 2006 set (AID 1141); conditions: SteadyGlo luminescence, 30 min, higher = more signal, called active from +8 up or from −8 down;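 further: cell-free assay with purified firefly luciferase at 100 ng per well in PBS; test concentration not given here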
Luciferin 4-monooxygenase (Photinus pyralis), sequence (P08659 whole entry, looked up): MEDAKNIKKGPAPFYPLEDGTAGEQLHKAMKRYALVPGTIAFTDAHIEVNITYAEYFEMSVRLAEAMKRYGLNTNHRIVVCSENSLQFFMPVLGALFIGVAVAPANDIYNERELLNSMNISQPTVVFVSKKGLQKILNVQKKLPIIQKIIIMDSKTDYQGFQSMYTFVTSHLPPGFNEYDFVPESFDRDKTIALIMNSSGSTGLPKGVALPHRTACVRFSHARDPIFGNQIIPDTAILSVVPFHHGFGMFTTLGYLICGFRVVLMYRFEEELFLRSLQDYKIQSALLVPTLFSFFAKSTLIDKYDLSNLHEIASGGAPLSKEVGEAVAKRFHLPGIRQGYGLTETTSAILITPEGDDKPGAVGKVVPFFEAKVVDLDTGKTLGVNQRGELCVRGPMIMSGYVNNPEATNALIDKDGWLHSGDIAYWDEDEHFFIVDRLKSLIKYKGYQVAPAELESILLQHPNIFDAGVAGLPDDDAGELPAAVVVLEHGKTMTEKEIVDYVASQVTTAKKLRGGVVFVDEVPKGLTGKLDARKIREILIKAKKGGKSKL

Row | Structure (SMILES) | composite z-score (Albumin (Bos taurus)) | composite Z-score [1] | composite z-score [2] | composite z-score [3] | composite z-score [4] | composite z-score [5] | composite z-score [6] | composite z-score (Sam68 (KHDRBS1)) | composite z-score [7] | composite z-score [8] | composite z-score [9] | composite z-score [10] | composite z-score [11] | composite z-score [12] | composite z-score [13] | composite z-score [14] | z-score [15] | composite z-score (Lefty1) | composite z-score [16] | z-score [17]
1 | CCOc1cc(C(O)C2C=CC3C(=O)NC(=O)C3N2Nc2ccccn2)ccc1O (stereo not given) | 0.409 | 0.057 (inactive) | -0.0663 | 0.0065 | 0.121 | -0.086 | 0.241 | -0.352 | 0.143 | 0.0306 | 0.227 | 0.255 | -0.0976 | -0.32 | 0.262 | 0.835 | 0.208 | -0.0684 | -0.298 | 0.25 (inactive)
2 | CC(C)C[C@@H]1NC(=O)[C@@H]2C[C@H](C(=O)NCc3ccc(F)cc3)[C@H](c3ccc(O)cc3)N2C1=O | -0.674 | 0.63 (inactive) | -0.222 | -0.126 | 0.47 | 2.61 | 0.38 | 0.425 | 0.448 | 1.18 | 2.13 | 0.0885 | 0.317 | 0.248 | 1.34 | 1.91 | 0.634 | 0.689 | -0.299 | -0.0763 (inactive)
3 | CCN(CC)c1ccc(N2CC=CC34O[C@@H]5/C=C\CCCOC(=O)C5[C@H]3C(=O)N(CCCCCCO)[C@@H]4C2=O)cc1 (stereo not given in full) | 0.248 | 0.703 (inactive) | -0.194 | -0.145 | 0.898 | 0.846 | 0.613 | -0.32 | -2.28 | -0.642 | 1.27 | -0.299 | -0.177 | -0.801 | -1.21 | -0.616 | 1.1 | -0.324 | -0.22 | -1.9 (inactive)
4 | COC(=O)C(CC#Cc1ccc2c(c1)[C@]1(C(=O)N2)[C@H](c2ccc(OCCO)cc2)N2[C@H](c3ccccc3)[C@H](c3ccccc3)OC(=O)[C@H]2[C@@H]1C(=O)O)C(=O)OC | 0.803 | 0.419 (inactive) | 0.328 | 0.224 | 0.724 | 1.37 | 0.26 | 1.28 | 0.368 | 1.15 | 3.08 | 1.19 | 1.38 | 0.915 | 0.915 | 0.228 | 0.161 | 0.861 | 1.1 | -3.07 (inactive)
5 | CC(C)=CCCC(C)=CC(O)C1C=CC2C(=O)N(c3ccccc3)C(=O)C2N1Nc1ccc([N+](=O)[O-])cc1 (stereo not given) | 1.01 | 0.649 (inactive) | 0.155 | -0.0697 | 0.856 | 2.77 | 0.167 | 1.35 | -1 | 1.14 | 0.987 | 1.22 | 0.954 | 1.02 | 1.03 | -0.151 | -0.78 | 0.253 | 0.969 | 0.453 (inactive)
6 | COCCOC(=O)N1C(=O)[C@@]2(c3cc(C#CCNC(N)=O)ccc31)[C@H](C(=O)N1CCCCCCC1)[C@H]1C(=O)O[C@H](c3ccccc3)[C@H](c3ccccc3)N1[C@@H]2c1ccc(OCCO)cc1 | 0.27 | 0.32 (inactive) | 0.331 | 0.0245 | 0.244 | 0.46 | 1.32 | 0.653 | 0.298 | 0.979 | -0.456 | 0.492 | 0.423 | 0.577 | 1.15 | 0.126 | -1.6 | 0.577 | 0.534 | -1.19 (inactive)
7 | C[N+](C)(C)CCCCCCNC(=O)[C@@H]1C[C@@H]2C(=O)NCC(=O)N2[C@@H]1c1ccc(O)cc1 | -0.356 | 0.607 (inactive) | 0.0636 | -0.174 | 0.618 | 1.69 | 0.393 | 1.06 | 1.3 | 0.788 | 0.946 | 1.05 | -0.0272 | 0.49 | 1.41 | 1.31 | -0.779 | 1.53 | 0.01 | 0.584 (inactive)
8 | COC(=O)[C@]1(Cc2ccccc2N=[N+]=[N-])N=C(c2ccc(OCCCO)cc2)O[C@@H]1c1ccccc1 | -0.274 | 0.747 (inactive) | 0.0773 | -0.0487 | 0.412 | 1.82 | 0.225 | 0.622 | -1.1 | 0.458 | 0.334 | 1.09 | -0.141 | 0.215 | 0.313 | -0.101 | 1.02 | -0.489 | 0.244 | -2.2 (inactive)
9 | C=CCNC(=O)[C@H]1[C@@H]2C(=O)O[C@@H](c3ccccc3)[C@@H](c3ccccc3)N2[C@@H](c2ccc(OCCO)cc2)[C@]12C(=O)N(C(=O)OCCOC)c1ccc(C#CC3=CCCCC3)cc12 | 0.401 | 0.495 (inactive) | 0.0813 | -0.109 | 0.643 | 1.34 | 0.737 | 1.31 | 0.399 | 1.12 | 1.56 | 1.2 | 0.485 | 0.968 | 1.17 | 1.25 | -0.615 | 0.949 | 1.17 | -1.77 (inactive)
10 | CCCC=C(CCC)[C@@H](NC(=O)Cc1ccccc1)c1ccc(C(=O)OC)cc1 | 0.506 | 0.0119 (inactive) | 0.934 | 0.0754 | 0.405 | 1.69 | 0.615 | 0.844 | 0.549 | 0.31 | 1.2 | 0.821 | 0.563 | 0.714 | 0.28 | 0.0515 | -0.298 | -0.365 | 1.03 | 1.54 (inactive)
11 | Cc1ccc(N2C(=O)c3ccccc3[C@](C)(C(=O)NC(C)C)[C@@H]2c2ccc(CO)cc2)nc1 | -0.546 | -1.02 (inactive) | -0.571 | -0.183 | 0.706 | 1.64 | -0.699 | -1.55 | -1.13 | -1.73 | -2.03 | -1.29 | -1.72 | -2.28 | -0.739 | -0.276 | 0.0388 | -2.28 | 0.654 | -1.01 (inactive)
